Reference: PubChem BioAssay
“And” between values parts separate entries of the source, which are not always exact repeats. Equal entries are not always repeated.

What was measured:
[1] = system: Human papillomavirus type 1a protein E7 (residues 44-93); test: small molecules binding HPV E7 44-93 – biochemical, small-molecule microarray, residues 44-93, 635 nm fluorescence, primary screen (AID 1108); details: fluorescence 635 nm, higher = more signal;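 note: E7 fragment applied at 1 µg/mL in TBST for 1 h at 4 C; score combines spot fluorescence with its signal to noise ratio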
[2] = hepatitis C replication reporter changes, two-sided – Huh7 cells, luciferase reporter, HCV replication inhibitor project, primary screen (AID 1109); details: Huh7 HCV replicon luciferase reporter, 48 h; higher = more signal;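 note: huh7 hepatoma cells harbouring a luciferase neomycin HCV replicon reporter; luciferase luminescence as measure of HCV replicon replication; test concentration not given here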
[3] = molecular target: Left-right determination factor 2 (Homo sapiens) (UniProt O00292); test: small molecules binding LEFTY2 protein – biochemical, small-molecule microarray, 635 nm fluorescence scan, primary screen (AID 1110); details: higher = more signal
Left-right determination factor 2 (Homo sapiens), sequence (O00292 whole entry, looked up): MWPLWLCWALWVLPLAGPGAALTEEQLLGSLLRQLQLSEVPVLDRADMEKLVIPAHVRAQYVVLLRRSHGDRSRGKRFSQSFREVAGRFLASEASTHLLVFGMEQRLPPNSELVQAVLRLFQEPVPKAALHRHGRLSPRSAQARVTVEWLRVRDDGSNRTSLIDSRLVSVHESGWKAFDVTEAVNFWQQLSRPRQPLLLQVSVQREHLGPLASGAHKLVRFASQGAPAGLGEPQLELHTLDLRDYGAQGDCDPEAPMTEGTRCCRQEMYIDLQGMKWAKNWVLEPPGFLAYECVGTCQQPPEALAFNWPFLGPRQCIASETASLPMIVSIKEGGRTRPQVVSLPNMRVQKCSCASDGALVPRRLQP

[4] = molecular target: Calmodulin-1 (Homo sapiens) (UniProt P0DP23); test: small molecules binding calmodulin-1 with EGTA – biochemical, small-molecule microarray, Cy5-labelled CALM1, profiling panel (AID 1111); details: Cy5-CALM1 binding fluorescence, higher = more signal;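 note: labelled calmodulin applied in Tris saline Tween buffer holding calcium plus EGTA and DTT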
[5] = molecular target: Calmodulin-1 (Homo sapiens) (UniProt P0DP23); test: small molecules binding Ca-loaded calmodulin-1 – biochemical, small-molecule microarray, Cy5-labelled CALM1, plus calcium, artefact control for SMM control-protein annotation, profiling panel (AID 1112); details: Cy5-CALM1 binding fluorescence, higher = more signal;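 note: score merges spot fluorescence with signal to noise from triplicate slides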
[6] = probe aWnt5a binding to arrayed compounds – biochemical, biotinylated probe, 635/667 nm fluorescence, primary screen (AID 1113); details: small-molecule microarray, higher = more signal;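 note: score merges 667 nm fluorescence intensity with signal-to-noise per printed feature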
[7] = probe aShh binding to arrayed compounds – biochemical, biotinylated probe, 635/667 nm fluorescence, primary screen (AID 1114); details: small-molecule microarray, higher = more signal;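 note: probe is biotin-labelled aShh protein from a stem cell growth factor screen; measures binding of labelled protein to compounds printed on the slide; score merges feature fluorescence at 667 nm with signal-to-noise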
[8] = probe aNog binding to arrayed compounds – biochemical, biotinylated probe, 635/667 nm fluorescence, primary screen (AID 1115); details: small-molecule microarray, higher = more signal;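 note: probe is biotinylated aNog protein used at 0.15 µg/mL for 1 h at 4 C; z-score combines 667 nm fluorescence of each spot with its signal to noise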
[9] = molecular target: Torsin-1A-interacting protein 1 (Homo sapiens) (UniProt Q5JTV8); test: compound microarray binding of lysate hLAP1 – cell lysate, small-molecule microarray, COS7 lysate, 635/667 nm fluorescence, primary screen (AID 1116); details: 635 nm fluorescence, higher = more signal
Torsin-1A-interacting protein 1 (Homo sapiens), sequence (Q5JTV8 whole entry, looked up): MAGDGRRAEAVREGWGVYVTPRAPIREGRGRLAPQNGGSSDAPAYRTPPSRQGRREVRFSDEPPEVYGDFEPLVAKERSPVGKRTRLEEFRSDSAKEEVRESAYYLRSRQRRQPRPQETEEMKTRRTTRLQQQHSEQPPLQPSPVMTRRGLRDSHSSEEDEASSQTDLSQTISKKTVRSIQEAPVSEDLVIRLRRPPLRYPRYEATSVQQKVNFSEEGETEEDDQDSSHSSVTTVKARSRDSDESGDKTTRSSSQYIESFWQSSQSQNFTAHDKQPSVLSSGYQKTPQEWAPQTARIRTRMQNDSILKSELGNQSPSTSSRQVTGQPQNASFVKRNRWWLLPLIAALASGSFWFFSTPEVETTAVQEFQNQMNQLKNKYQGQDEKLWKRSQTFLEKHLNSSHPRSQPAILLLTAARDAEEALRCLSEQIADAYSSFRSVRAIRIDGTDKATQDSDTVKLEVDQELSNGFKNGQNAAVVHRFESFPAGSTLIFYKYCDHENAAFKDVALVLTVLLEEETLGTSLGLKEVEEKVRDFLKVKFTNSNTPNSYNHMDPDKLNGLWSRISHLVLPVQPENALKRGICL

[10] = molecular target: Alpha-bungarotoxin (Bungarus multicinctus) (UniProt P60615); test: compounds binding labelled alpha-BTX control protein – biochemical, small-molecule microarray, Alexa647 label, 635/667 nm fluorescence, artefact control for SMM control protein annotation, profiling panel (AID 1117); details: alpha-BTX-A647 binding fluorescence, higher = more signal
Alpha-bungarotoxin (Bungarus multicinctus), sequence (P60615 whole entry, looked up): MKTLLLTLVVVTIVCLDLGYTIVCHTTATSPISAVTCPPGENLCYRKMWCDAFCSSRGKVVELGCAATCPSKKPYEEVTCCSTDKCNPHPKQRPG

Row | Compound | composite z-score [1] | z-score [2] | composite z-score [3] | composite z-score [4] | composite z-score [5] | composite z-score [6] | composite z-score [7] | composite z-score [8] | composite z-score [9] | composite z-score [10]
1 | C=C[C@@H](C)[C@@H](O)c1ccc(OCCO)cc1 | -1.62 and -1.54 | -0.934 and -0.376 | -2.93 and -2.01 | -0.905 and -0.8 | 0.129 and 0.206 | -0.286 and -0.27 | -0.221 and -0.17 | -0.512 and -0.141 | -0.603 and 1.44 | -1.5 and -1.44
2 | COC(=O)C1=C(C)N(Cc2ccccc2)[C@]23O[C@](C(=O)OC)(C(=O)N2[C@@H]1c1ccccc1)[C@H]1CCCC(=O)[C@H]13 | -0.525 and 0.155 | -3.35 and -1.15 | 0.877 and 0.588 | -0.127 and -0.222 | 0.0491 and -0.499 | -0.0792 and -0.0462 | -0.0146 and -0.0553 | -0.275 and -0.367 | 0.206 and 0.139 | 0.787 and 0.0026
3 | CC(CO)N1C(=O)[C@@H]2C3C(=O)OCCC=C[C@H]3OC23C=CCN(c2ccc4ccccc4c2)C(=O)[C@@H]13 (stereo not given in full) | 1.24 and -0.698 | -0.466 and -0.213 | -1.21 and 0.0157 | -0.482 and -1.21 | 0.0293 and -1.1 | -0.203 and -0.183 | 0.0141 and -0.824 | 0.304 and -0.61 | 2.61 and 1.05 | -0.69 and -0.343
4 | COC(=O)[C@H](C)NC(=O)CCC1CC(OC(=O)NCCc2ccc(F)cc2)CC2(CCCC(COC(=O)NCCCN3CCCC3=O)O2)O1 (stereo not given in full) | 1.39 | -2.21 | 1.21 | 0.95 | -0.387 | -0.172 | 0.0278 | 0.33 | 1.05 | 1.14
5 | C=CCN(CCCC)C(=O)C(c1cccs1)N(CCOCCO)C(=O)/C=C\C(=O)O (stereo not given) | -1 and -0.515 | -0.166 and 0.999 | -2.21 and -0.742 | -0.501 and -0.702 | 0.988 and 0.502 | -0.193 and -0.096 | -0.2 | 0.136 and 0.295 | 1.2 and 1.09 | -2.1 and 0.069
6 | CO[C@@H]1COC(=O)CC=C[C@H](C)COC(=O)[C@H](C)NC(=O)CC=C[C@H]1C | -0.103 | -0.394 | 0.663 | -0.76 | -0.754 | -0.13 | 0.178 | -0.118 | 0.542 | -0.711
7 | COC(=O)[C@@]1(Cc2ccccc2)[C@H]2c3cc(C(=O)N(C)C)n(C[C@H](O)CO)c3C[C@H]2CN1C(=O)c1ccccc1 | 1.13 and -0.569 | -0.38 and -0.668 | -0.724 and 0.396 | 0.205 and 2.39 | 0.696 and 0.624 | -0.0346 and 0.0297 | 1.03 and 0.0469 | 0.373 and 1.04 | 2.36 and 1.1 | -0.33 and 0.13
8 | C=CCN(CCCCC)C(=O)C(c1cccs1)N(C(=O)/C=C\C(=O)O)c1c(Cl)cccc1CO (stereo not given) | -0.961 and -1.88 | -0.651 and -0.698 | -3.1 and -0.775 | -0.332 and -1.06 | 0.782 and -0.54 | -0.228 and -0.348 | -0.138 and -0.291 | 0.509 and -0.369 | 2.83 and -1.08 | -2.56 and -0.725
9 | O=c1n(-c2ccccc2)c(=O)n2n1CC[C@@H]1C(=NOC[C@@H](O)COCc3ccco3)[C@H]3O[C@H]3[C@@H](O)[C@@H]12 | 0.334 and -1.78 | 0.273 and -3.95 | 0.549 and 0.474 | -0.288 and -0.601 | -1.31 and -0.958 | -0.0659 and -0.0276 | -0.367 and -0.0035 | -0.261 and -0.0733 | 0.721 and 0.223 | 0.719 and 0.0807
10 | CCCNC(=O)OC[C@H]1O[C@H](CCON=C(C)CCC(=O)OC[C@H]2O[C@H](C#Cc3ccccc3)C=C[C@@H]2Oc2ccc(C)cc2)C=C[C@@H]1Oc1ccc(OC)cc1 | -1.27 | -0.564 | 0.272 | -0.309 | -0.465 | -0.258 | -0.174 | -0.332 | -0.492 | 0.0642
